The subject of the assay is MIWI (PIWIL1) piRISC loaded with L1MC piRNA (30 nt). The experiment in a line: pre-steady-state target cleavage rate (min^-1); MIWI and MILI are mouse PIWI proteins and EfPiwi is from a freshwater sponge; tags in brackets are library labels; higher = faster piRNA-guided slicing of the target. Particulars: guide: L1MC piRNA 5'p-UAACUAAAUACUAUGCAAGCUGUAGGUCCU
An outline of the steps: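 In this Cleave-'n-Seq assay, uncleaved targets were sequenced and normalised to depth and to weakly complementary targets. They came from a transcribed, DNA-blocked target RNA library […] mixed with 1 nM active affinity-purified piRISC carrying one synthetic guide, with or without 500 nM GTSF1 partner protein, in HEPES–potassium acetate buffer at 33 °C for 0–8 or 0–960 min. After three trials were pooled and k3 was capped at 0.0001 min^-1, the pre-steady-state cleavage rate was obtained from a burst-and-steady-state fit.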

[1] abbreviates: auxiliary factor: 500 nM mouse GTSF1.
Where [2] appears, read: auxiliary factor: none (no GTSF1).

± gives the standard deviation. The full ranking holds about 8,200 sequences; the median of “pre-steady-state target cleavage rate” is about 0.024, and the highest 2% start at about 1.3. For the sample, the highest values were picked, then their nearest neighbours and some sequences at random.
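Also: 1 nM active piRISC with 0.1 nM target library at 33 °C single turnover.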

As for UCCUGCAACAGCUUGCAUAGUAUAUAGUUA, the “pre-steady-state target cleavage rate” value under setting [1] was 0.844 ± 0.063 and the “pre-steady-state target cleavage rate” value under setting [2] came out at 0.0237 ± 0.0057.

Turning to UCGACUCUACAGCUUGCAUAGUAUUUAGUUA, the “pre-steady-state target cleavage rate” value under setting [1] came to 1.48 ± 0.06 and the “pre-steady-state target cleavage rate” value under setting [2] is 0.0579 ± 0.0096.

Regarding UCCUGGAUGAGCUUGCAUAGUUUUUUGUUA, the “pre-steady-state target cleavage rate” value under setting [1] is 0.0806 ± 0.014 and the “pre-steady-state target cleavage rate” value under setting [2] turned out to be 0.0177 ± 0.0048.

UCCUGGAACACUUGCAUAGUAUUUAGUUA: the “pre-steady-state target cleavage rate” value reads like this: under setting [1], 0.596 ± 0.032; under setting [2], 0.0132 ± 0.0044.

For UCCUGCAACAGCUAGCAUAGUAUUUAGUUA, the “pre-steady-state target cleavage rate” value is, setting by setting: under setting [1], 1.12 ± 0.047; under setting [2], 0.0185 ± 0.004.

As to AGGACCUACAGCUUGCAUAGUAAUUAGAAA, the “pre-steady-state target cleavage rate” value is, setting by setting: under setting [1], 0.475 ± 0.071; under setting [2], 0.00445 ± 0.0038.

UCGACCUACAGGCUUGCAUAGUAUUUAGUUA: the “pre-steady-state target cleavage rate” value under setting [1] is 1.07 ± 0.045 and the “pre-steady-state target cleavage rate” value under setting [2] is 0.07 ± 0.011.

Turning to UGGACCUACAGCUUGAUAGUAUUUAGUUA, the “pre-steady-state target cleavage rate” value runs as follows: under setting [1], 1.03 ± 0.096; under setting [2], 0.0103 ± 0.003.

In the case of UCCUCCUACAGCUUGCAUAGCUAUUUAGUUA, the “pre-steady-state target cleavage rate” value under setting [1] worked out at 0.0221 ± 0.01.

For the sequence UCCUGGUACAGCUAGGAUAGUAUUUAGUUA, the “pre-steady-state target cleavage rate” value was 0.611 ± 0.084 under setting [1] and 0.00486 ± 0.002 under setting [2].

On to UGGAGCUACAGCUUGCUUAGUAUUUAGUUA, for which the “pre-steady-state target cleavage rate” value reads like this: under setting [1], 1.33 ± 0.062; under setting [2], 0.0391 ± 0.0074.

Consider UCGACCUACAGCUUGCAUAGAUUUUAGUAA, for which the “pre-steady-state target cleavage rate” value under setting [1] was 0.124 ± 0.023.

In the case of AGCACCUACAGCUUGCUUAGUAUUUAGUUA, the “pre-steady-state target cleavage rate” value was 0.978 ± 0.079 under setting [1] and 0.0389 ± 0.0089 under setting [2].

Take UCGACCUACAACUUGCAUAGUAUUUAGUUA: the “pre-steady-state target cleavage rate” value reads like this: under setting [1], 1.33 ± 0.041; under setting [2], 0.0746 ± 0.015.

Turning to UCCUGGUACACCUUGCAUAGUAUUUAGUAA, the “pre-steady-state target cleavage rate” value was found to be 0.334 ± 0.078 under setting [1] and 0.0104 ± 0.0044 under setting [2].

For UCCACCACAGCUUGCAUAGUAUUUAGUUA, the “pre-steady-state target cleavage rate” value under setting [1] turned out to be 0.992 ± 0.035 and the “pre-steady-state target cleavage rate” value under setting [2] amounted to 0.0505 ± 0.0088.

Take UCCUGCUACAGCAUGGAUAGUAUUUAGUUA: the “pre-steady-state target cleavage rate” value reads like this: under setting [1], 1.13 ± 0.15; under setting [2], 0.015 ± 0.0025.

For UGGACCUACAGCGUGCAUAGUAUUUAGUUA, the “pre-steady-state target cleavage rate” value was 1.43 ± 0.065 under setting [1] and 0.0647 ± 0.013 under setting [2].

As to UCCUCUUACAGCUUGCAUAGUAUUUAGUUA, the “pre-steady-state target cleavage rate” value under setting [1] was 1.62 ± 0.055 and the “pre-steady-state target cleavage rate” value under setting [2] worked out at 0.061 ± 0.0099.

UCCUGGAUGUCCUUGAAUAGUAUUUAGUUA: the “pre-steady-state target cleavage rate” value came out at 0.0223 ± 0.0065 under setting [1] and 0.00268 ± 0.0026 under setting [2].

As for UCCACCUACAGCUCGCAUAGUAUUUAGUUA, the “pre-steady-state target cleavage rate” value runs as follows: under setting [1], 1.11 ± 0.043; under setting [2], 0.0579 ± 0.012.

In the case of UCGUCCAACAGCUUGCAUAGUAUUUAGUUA, the “pre-steady-state target cleavage rate” value is 1.4 ± 0.044 under setting [1] and 0.0771 ± 0.014 under setting [2].

UCCACCUACAACUUGCAUAGUAUUUAGUUA: the “pre-steady-state target cleavage rate” value amounted to 0.869 ± 0.025 under setting [1] and 0.0505 ± 0.0067 under setting [2].

Consider UCGGACCUACAGCUUGCAUAGUAUUUAGUUA, for which the “pre-steady-state target cleavage rate” value reads like this: under setting [1], 1.37 ± 0.097; under setting [2], 0.0616 ± 0.01.

In the case of UCCACCUACUGCUUGCAUAGUAUUUAGUUA, the “pre-steady-state target cleavage rate” value under setting [1] amounted to 0.697 ± 0.027 and the “pre-steady-state target cleavage rate” value under setting [2] turned out to be 0.0467 ± 0.0067.

With UCCUGCAACAGCUUGCAUAGUAUUUAGUAA, the “pre-steady-state target cleavage rate” value runs as follows: under setting [1], 1.22 ± 0.083; under setting [2], 0.0736 ± 0.021.

For the sequence UCCUGGUACAGCUUGCAUAGUAAAUUCAAA, the “pre-steady-state target cleavage rate” value under setting [1] turned out to be 0.00975 ± 0.0053.

Regarding UGCUGCUACAGCUUGCAUAGUAUUUAGUAA, the “pre-steady-state target cleavage rate” value was found to be 0.875 ± 0.084 under setting [1] and 0.0204 ± 0.0041 under setting [2].

As for UCCUGGAAGAGCUUCCAUAGUAUUUAGUUA, under setting [1], the “pre-steady-state target cleavage rate” value is 0.255 ± 0.058.

For UGGACCUACAGCUUGCAUAGUAUUUCGUUA, the “pre-steady-state target cleavage rate” value under setting [1] is 0.411 ± 0.054 and the “pre-steady-state target cleavage rate” value under setting [2] stood at 0.0397 ± 0.0067.

In the case of UCCUGGAUCAGCUUGGAUAGUAUUAAGUUA, the “pre-steady-state target cleavage rate” value by setting is: under setting [1], 0.258 ± 0.033; under setting [2], 0.0129 ± 0.0046.

Regarding UCGACGUACAGCUUGCAUUGUAUUUAGUUA, the “pre-steady-state target cleavage rate” value was 0.883 ± 0.027 under setting [1] and 0.0351 ± 0.0076 under setting [2].

Regarding UCCUCGCUACAGCUUGCAUAGUAUUUAGUUA, the “pre-steady-state target cleavage rate” value is, setting by setting: under setting [1], 0.831 ± 0.05; under setting [2], 0.0517 ± 0.0088.

On to UCCUGGUACAGCUUGCAUAGUAUUUGGUUA, for which the “pre-steady-state target cleavage rate” value stood at 0.449 ± 0.037 under setting [1] and 0.0417 ± 0.0074 under setting [2].

UGACCUACAGCUUGCAUAGUAUUUAGUUA: the “pre-steady-state target cleavage rate” value by setting is: under setting [1], 1.57 ± 0.061; under setting [2], 0.0842 ± 0.016.

On to AGGAACUACAGCUUGCAUAGUAUUUAGUUA, for which the “pre-steady-state target cleavage rate” value under setting [1] amounted to 1.3 ± 0.041 and the “pre-steady-state target cleavage rate” value under setting [2] was determined as 0.0918 ± 0.016.

Take UCGACCUACAGGUUGCAUACUAUUUAGUUA: the “pre-steady-state target cleavage rate” value runs as follows: under setting [1], 0.273 ± 0.018; under setting [2], 0.0207 ± 0.004.

In the case of AGGACCAACAGCUUGCAAAGUAUUUAGUUA, the “pre-steady-state target cleavage rate” value came to 1.18 ± 0.038 under setting [1] and 0.0503 ± 0.01 under setting [2].

As to UCCUGGAUGAGCUUGCAUAGUAAUUAGAAA, the “pre-steady-state target cleavage rate” value under setting [1] is 0.0194 ± 0.0086.
